This is a sample that favours compounds with a hit; in the whole collection about 3.2% have one here.
USP1 inh: blocks the human USP1/UAF1 deubiquitinase complex; Potency, µM (titrated, usually from 57.1 µM), without a hit: at the top dose activity change, negative = inhibition, hits mostly inhibitors; 390,000 tested, 0.23% active; recombinant USP1/UAF1, Ub-Rhodamine cleavage fluorescence; O94782; also: potency is read from the fitted curve at half-maximal effect; nearly all actives have a fitted effect of over 60% in size
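In this screen, compounds sit with the deubiquitinase complex (1nM) for 15 min at room temperature before Ub-Rho is added at 150nM final. Fluorescence rise is then followed for 6 reads every 60 seconds.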
FBPA coupling cs: counter-screen for Giardia aldolase inhibitors: coupling enzyme system. coupling enzyme system counterscreen, AmpLite Red fluorescence. 290,000 tested, 0.67% active. activity change, negative = inhibition, % at 58.2 µM, hits read low; in the data active = activity change below about -30%
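Compounds tested against the coupling enzymes alone at 57.5 uM final; readout was AmpLite Red fluorescence (525/598 nm) after 20 min at RT.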
GALK inhibitor: blocks human galactokinase activity. P51570. Purified GALK, Kinase-Glo residual ATP luminescence. Potency, µM (series often up to 57.5 µM), for the others: at the highest dose activity change, negative = inhibition, usual class: inhibitors. 270,000 tested, 0.007% active. AID 1868; also: potency is read from the fitted curve at half-maximal effect
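Luminescence from leftover ATP (Ultra-Glo luciferase/luciferin) served as read-out after a 1 h room-temperature reaction of 5 nM GALK with 35 uM ATP and 100 uM galactose.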
VDR inh: vitamin D3 receptor (human) inhibition | Potency, µM, for the others: max response, negative = inhibition, actives largely listed as inhibitors | VDR-SRC2-3 peptide fluorescence polarization, 2 h | P11473 | AID 504847 | 400,000 tested, 0.93% active; also: potency is read from the fitted curve at half-maximal effect
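The screen uses fluorescence polarization to detect compounds that interfere with recruitment of the SRC2-3 coactivator peptide to VDR; plates are read after 2 h at room temperature.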
USP2a block: blocks human ubiquitin-specific protease USP2a; 330,000 tested, 0.01% active; Potency, µM (titrated, usually from 38.3 µM), for inactives: top-dose activity change, negative = inhibition, actives largely listed as inhibitors; USP2 core, Ub-CHOP2 coupled fluorogenic reporter, 485/531;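 also: potency is read from the fitted curve at half-maximal effect; plate controls were DMSO wells for no effect and full inhibition by NEM control for full effect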
Target sequence (O75604 whole entry, looked up): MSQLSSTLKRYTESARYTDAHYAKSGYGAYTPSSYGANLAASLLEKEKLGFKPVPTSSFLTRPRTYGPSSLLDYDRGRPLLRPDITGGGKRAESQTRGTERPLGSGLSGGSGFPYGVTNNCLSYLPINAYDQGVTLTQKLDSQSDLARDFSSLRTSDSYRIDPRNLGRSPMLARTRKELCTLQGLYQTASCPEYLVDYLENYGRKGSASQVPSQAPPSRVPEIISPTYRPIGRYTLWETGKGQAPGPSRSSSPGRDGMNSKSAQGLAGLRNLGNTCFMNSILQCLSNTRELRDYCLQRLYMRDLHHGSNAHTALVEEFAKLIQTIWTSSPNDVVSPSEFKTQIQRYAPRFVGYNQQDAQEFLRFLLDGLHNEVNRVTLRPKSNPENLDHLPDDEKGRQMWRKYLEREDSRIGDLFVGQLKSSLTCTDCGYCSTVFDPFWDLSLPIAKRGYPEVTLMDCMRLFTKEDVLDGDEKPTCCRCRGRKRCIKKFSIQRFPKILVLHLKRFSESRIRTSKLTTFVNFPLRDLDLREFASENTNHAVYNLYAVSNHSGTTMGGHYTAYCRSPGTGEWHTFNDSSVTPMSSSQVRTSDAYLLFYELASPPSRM
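Deubiquitinase activity read as fluorescence (485/531 nm) after Ub-CHOP2 cleavage activates the enterokinase reporter on its substrate; USP2 core 10nM, Ub-CHOP2 and substrate 25nM each, 30min compound preincubation then 60min RT; data normalized to NEM, curves fitted.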
PLK1 PBD block: blocks phosphopeptide binding to human PLK1 polo-box domain. P53350. Plk1 PBD binding of FITC phosphopeptide, fluorescence polarization. Potency, µM, for the others: max response, negative = inhibition, usual class: inhibitors. 360,000 tested, 2.8% active. AID 720504; also: potency is read from the fitted curve at half-maximal effect; series mostly up to about 57 µM; nearly all actives have a fitted effect of over 65% in size
An asterisk follows results filed as active; ? = inconclusive; . = not tested or not shown. Unless noted, calls follow the shape of the dose curve; as a rule, active = well fitted curve in the direction sought with a large enough effect; inconclusive = small, poorly fitted or top-dose-only effect, or another doubt; inactive = no such curve, though single readings can be large; an effect the other way counts as inactive or inconclusive. Unless noted, % is scaled to controls: 0 for no effect and ±100 for the full control effect.

SMILES	USP1 inh	FBPA coupling cs	GALK inhibitor	VDR inh	USP2a block	PLK1 PBD block
O=C(CSc1ccccc1)NCCc1ccccc1	-13%	0	.	0%	1%	-7%
COc1ccccc1/C=C/C=C1\Oc2c(ccc(O)c2CN(C)C)C1=O	25µM*	1	-2%	-12%	?	7%
N=c1n(CCN2CCCCC2)c2ccccc2n1CC(O)COc1ccc(Cl)cc1Cl (stereo unspecified)	10%	.	.	0%	.	.
C/C=C/C(=O)Nc1cccc(C2=NOC3(C2)C[C@@H](C(N)=O)N(C(=O)c2cc([N+](=O)[O-])cc([N+](=O)[O-])c2)C3)c1 (stereo partly specified)	-14%	-7	5%	-8%	-2%	-9%
COc1ccc(C=O)cc1CSc1ccccn1	-20%	0	4%	4%	-1%	24µM*
CCOC(=O)c1c(-c2ccsc2)csc1N	0%	-34*	1%	-29%	-5%	-10%
c1ccc(-c2noc(-c3cccc4ccccc34)n2)nc1	-20%	-4	-1%	0%	0%	-7%
Nc1nc(SCC(=O)c2ccc(F)cc2)n[nH]1	-20%	0	11%	-2%	-2%	-24%
N/C(Cc1cccc2ccccc12)=N\OC(=O)c1cccs1	-2%	-1	1%	-18%	6%	-2%
Cc1cnc(NC(=O)c2cncc(Br)c2)s1	-15%	1	-2%	2%	2%	-8%
Cc1ccc(C(=O)OCC(=O)N2c3ccccc3NC(=O)C2(C)C)cc1S(=O)(=O)N1CCCCC1	-14%	.	.	-3%	-1%	1%
CN(C)Cc1nc2ccccc2c(=O)n1CC#N	?	3	3%	-5%	1%	-8%
Fc1ccc(C2=NNC(=NCc3ccccc3)SC2)cc1F	-10%	-2	-3%	-7%	-8%	27µM*
Cc1ccc2c(CN(C)Cc3ccc(OC(F)F)cc3)cc(=O)oc2c1C	-9%	-5	-2%	-26%	4%	-8%
Cc1cc(C(=O)Nc2sc3c(c2C#N)CCCC3)no1	-12%	-1	-4%	-16%	-2%	27µM*
O=C(CCN1CCc2ccccc2C1)c1ccc2c(c1)OCCO2	-10%	-9	2%	?	-2%	24µM*
COc1cc(Cc2nccc3cc(OC)c(OC)cc23)c(S(=O)(=O)O)cc1OC	-25%	-1	-1%	-5%	4%	-6%
Nc1ncc(Br)cc1S(=O)(=O)NCCC(=O)NCc1ccc(F)cc1	-7%	.	0%	-14%	4%	-14%
CC(C)N(C(=O)COC(=O)c1cncc(Br)c1)C(C)C	-6%	1	13%	?	3%	21µM*
CCC(=O)c1ccc(OCC(=O)Nc2cc(S(=O)(=O)N3CCCCC3)ccc2OC)cc1	-26%	.	-7%	2%	-4%	4%
NS(=O)(=O)c1ccc(CCNC(=O)CNS(=O)(=O)c2cccc(Br)c2)cc1	-19%	0	1%	-29%	-6%	5.3µM*
COc1ccc(CCC(=O)NC2CC(=O)N(c3ccc(OC)cc3)C2)cc1 (stereo unspecified)	-22%	.	.	-1%	.	.
CCOc1cc(CNc2ccccc2)cc(Br)c1OCc1ccc(F)cc1	?	-7	-1%	0%	-8%	-4%
CCOC(=O)CNC(=O)c1ccccc1	-2%	1	-3%	18%	1%	-8%
CCNC(=O)c1c(O)c2c([nH]c1=O)CCCC2	-20%	-2	6%	?	0%	27µM*
SMILES	USP1 inh	FBPA coupling cs	GALK inhibitor	VDR inh	USP2a block	PLK1 PBD block
Cc1sc2nc(SCC(=O)Nc3cccc(S(N)(=O)=O)c3)[nH]c(=O)c2c1C	-18%	.	.	-25%	1%	24µM*
CN(C)c1ccc(NC(=S)Nc2ccc3c(c2)c(=O)n(C)n3-c2ccc(C(C)(C)C)cc2)cc1	.	.	.	.	.	27µM*
Cc1cc(SCC(=O)c2cc3ccccc3o2)nc2ccccc12	?	.	0%	27%	4%	-17%
CC(=O)Nc1ccc(NC(=O)C2(C)CC2(Cl)Cl)cc1 (stereo unspecified)	-6%	3	2%	79µM*	-1%	21µM*
CCOC(=O)CC1=C(C(=O)OCC)C(c2ccc(OC)c(OC)c2)C(C#N)=C(N)O1 (stereo unspecified)	-24%	-2	-1%	5%	5%	-8%
CCn1c(SCC(=O)Nc2ccc(C(C)=O)cc2)nnc1C1CC1	6%	-1	0%	-2%	5%	-10%
CN(C)c1ccc(/C=N/N2C(=S)SC(C)(C)C2N(O)C(=O)Nc2ccc([N+](=O)[O-])cc2)cc1 (stereo unspecified)	-12%	0	-4%	-22%	-1%	27µM*
C=CCn1c(SCC)nc2sc3c(c2c1=O)CCc1ccccc1-3	-11%	-2	.	-9%	4%	-10%
CC1CC(C)CN(C(=O)COC(=O)Cc2ccc(Br)cc2)C1 (stereo unspecified)	-19%	0	-1%	-13%	1%	30µM*
O=C(NN=Cc1ccc(Cl)cc1Cl)c1ccccc1	?	.	.	.	.	1%
COc1ccccc1NC(=O)CSc1ccc(-c2ccc(-n3ccnc3)cc2)nn1	-11%	.	.	-4%	0%	0%
CC(C)CN(C(=O)COC(=O)C1c2ccccc2Oc2ccccc21)C1CCS(=O)(=O)C1 (stereo unspecified)	-26%	-1	-1%	2%	4%	-3%
CC1(C)CC(=O)C2=C(C1)NC(Nc1nc3ccccc3o1)=NC21CCCC1	-14%	0	?	-27%	0%	27µM*
N=C1C=CC=C2C1=NC1(CCCCC1)N2O	?	-48*	4%	-14%	1%	-4%
Cc1nc(SCC(=O)c2ccc(F)cc2)n[nH]1	-25%	-3	0%	71µM*	4%	27µM*
C[C@@H](NC(=O)[C@@H]1Cc2ccccc2CN1C(=O)OC(C)(C)C)C(=O)NC1CCCC1	-9%	0	7%	?	1%	30µM*
Cc1ccc(/C=C2\SC(=S)N(CC3CCCO3)C2=O)o1 (stereo unspecified)	-7%	-22	1%	9%	3%	24µM*
CSc1nc(-c2ccccc2)nc(N)c1C(C)=O	.	2	-4%	.	2%	.
COC(=O)c1c(-c2ccc(S(C)(=O)=O)cc2)sc2ccc(OC)cc12	-28%	.	.	-12%	-1%	21µM*
Cc1oc(-c2ccccc2)nc1C(=O)N1CCN(c2ccc(F)cc2)CC1	-20%	0	-2%	?	-5%	30µM*
Cc1cc(C(F)F)n2nc(C(=O)Nc3sc4c(c3C#N)CCC4)nc2n1	-4%	6	.	-8%	-1%	27µM*
CCN(CC)CCNC(=O)c1ccc(NC(=O)c2ccc(Cl)c(S(=O)(=O)Nc3ccccc3OC)c2)cc1	.	6	-2%	.	0%	.
CC(C)Cc1cc(C(=O)Nc2sc3c(c2C#N)CCC3)no1	-5%	7	2%	-17%	-3%	24µM*

Bioassay records as filed in PubChem.
